# High-throughput results as filed in PubChem.
# In the library only some 5.2% were active in any assay of this set; here they are far more common.
# CR mimetic SO: yeast age-related superoxide inhibition as caloric restriction mimetic | hit rate 0.18% among 330,000 | S. cerevisiae aged cells, superoxide DHE fluorescence; stronger effect = lower value | AID 2690 | superoxide response (% of plate mean), % at 10 µM;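 active = superoxide response under a set limit, about three screen SD below normal, cut at about 65% in these data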;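 note: yeast aged for seven days with compound at 30 °C before DHE staining; 100% = average MFI of all compound-treated wells on the plate with controls excluded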
# APOBEC3G inh: inhibitors of human APOBEC3G DNA deaminase; hit rate 0.28% among 330,000; inhibition, % at 20 µM; recombinant A3G, ssDNA deamination FAM/TAMRA fluorescence; Q9HC16;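 active = inhibition of at least 40% at 20 µM, with no more than 30% in the related APOBEC3A deaminase screen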;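 note: plate controls were DMSO wells with A3G for no effect and wells lacking A3G enzyme for full effect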
# Target sequence (Q9HC16 whole entry, looked up): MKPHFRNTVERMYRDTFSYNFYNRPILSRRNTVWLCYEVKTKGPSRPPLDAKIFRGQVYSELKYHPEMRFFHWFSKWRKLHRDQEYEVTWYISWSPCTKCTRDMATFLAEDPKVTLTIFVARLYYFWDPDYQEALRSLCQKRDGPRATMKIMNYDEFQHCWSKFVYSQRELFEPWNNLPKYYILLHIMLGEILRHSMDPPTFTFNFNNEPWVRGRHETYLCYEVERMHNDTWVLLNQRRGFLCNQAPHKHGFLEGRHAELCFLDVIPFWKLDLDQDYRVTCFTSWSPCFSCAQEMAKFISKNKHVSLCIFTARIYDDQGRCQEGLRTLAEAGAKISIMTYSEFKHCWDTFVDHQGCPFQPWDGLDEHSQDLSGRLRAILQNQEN
# M18AAP inhibitor: PfM18AAP enzyme inhibition | hit rate 1.2% among 290,000 | AID 1822 | recombinant PfM18AAP, H-Glu-NHMec fluorogenic cleavage | inhibition, % at 7.35 µM;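 active = inhibition above the campaign mean inhibition over all tested compounds plus 3 SD, cut at about 28% in these data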;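 note: 0% = plate median of test compound wells and 100% = 2 mM ZnCl2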
# A3A deaminase: human APOBEC3A DNA deaminase inhibition; inhibition, % at 20 µM; recombinant A3A, FAM/TAMRA ssDNA deamination fluorescence; hit rate 0.41% among 330,000; P31941; AID 493011;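 active = at least 40% inhibition at 20 µM here, with at most 30% in a related deaminase screen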;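 note: plate controls were A3A with DMSO for no effect and wells lacking A3A enzyme for full effect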
# CendR NRP1 mod: modulators of CendR peptide binding to human neuropilin-1; O14786; FAM-RPARPAR peptide binding to NRP-1, fluorescence polarization; inhibition, % at 25 µM; hit rate 0.85% among 360,000; AID 602438;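 active = inhibition or corrected inhibition above about 18%, plus a signal ratio from 0.5 to 1.5, limit read from the data, passing the limit was not always enough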
# ALR inh: inhibitors of human sulfhydryl oxidase ALR; inhibition, % (concentration not given with the values); P55789; hit rate 3.8% among 290,000; AID 485317; purified ALR, DTT oxidation, H2O2 HRP-luminol luminescence;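 active = mean replicate inhibition above about 79%, with every replicate also reaching it, limit read from the data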
# Target sequence (P55789 whole entry, looked up): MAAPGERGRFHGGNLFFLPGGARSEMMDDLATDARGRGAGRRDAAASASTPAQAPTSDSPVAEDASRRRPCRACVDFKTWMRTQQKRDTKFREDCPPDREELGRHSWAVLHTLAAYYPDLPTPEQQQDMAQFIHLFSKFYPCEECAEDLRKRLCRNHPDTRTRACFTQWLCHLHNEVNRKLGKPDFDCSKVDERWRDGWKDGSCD
# A3A conf: APOBEC3A (human) deaminase inhibition, confirmed; AID 493151; inhibition, % at 20 µM; hit rate 63% among 1,400; recombinant A3A, ssDNA deaminase UDG fluorescence assay; shares compounds with A3A deaminase;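 active = inhibition reaching a set limit, 80% of the first screen's cutoff, at 20 µM in any replicate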;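 note: plate controls were DMSO wells with A3A for no effect and wells lacking A3A enzyme for full effect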
# UDG A3A counter: counter-screen for APOBEC3A inhibitors: UDG. shares compounds with A3A deaminase. UDG counterscreen, FAM/TAMRA uracil oligo fluorescence. inhibition, % at 20 µM. 1,000 tested, under 10 active. AID 504714; call rule not given here
# * = called active by the depositor; / = not tested or not shown.
SMILES,CR mimetic SO,APOBEC3G inh,M18AAP inhibitor,A3A deaminase,CendR NRP1 mod,ALR inh,A3A conf,UDG A3A counter
Oc1ccc2ccccc2c1C=Nc1ccccc1Br,105,10,5,-4,126,-23,/,/
O=C(Nc1ccccc1F)c1ccc(CSc2ncccn2)cc1,102,12,2,70*,10,7,55*,-3
Cc1ccc(CN2C(=O)N/C(=C\c3cccn3-c3cccc(C(=O)O)c3)C2=O)cc1,93,27,4,79*,-53,29,80*,-3
Cn1c(SCC(=O)NCc2ccccc2)nnc1-c1ccc(NC(=O)CCc2ccccc2)cc1,94,14,0,58*,2,0,51*,-1
O=C(NCc1ccccc1)C12CN(Cc3ccccc3)CC1C(c1ccc([N+](=O)[O-])cc1)=NO2 (stereo not given),102,-7,0,-2,1,18,/,/
COc1ccc(/C=N/NC(=S)Nc2cccc(C(=O)O)c2)cc1OC,108,-3,25,-2,2,/,/,/
COC(=O)CCCNC(=O)c1ccc(OC2CCN(CCc3ccccc3)CC2)cc1,109,1,-4,1,-2,-18,/,/
O=C(Nc1ccccc1)c1ccc(CSc2ncccn2)cc1,105,19,3,43*,0,0,20,/
CCN1C(=O)[C@@H]2Cc3c([nH]c4ccccc34)C(c3cc(OC)c(OC)c(OC)c3)N2C1=S (stereo not given in full),91,-10,4,59*,-24,-17,-8,-6
O=C(c1ccc2c(c1)OCO2)N1CCN(c2cccc(C(F)(F)F)c2)CC1,115,-6,9,-1,-3,/,/,/
COC(=O)c1ccc(CSc2nc3ccccc3c(=O)n2CC(C)C)o1,106,-8,0,0,4,-4,/,/
Oc1ccc(Nc2nc3ccccc3nc2Nc2ccc(O)cc2)cc1,104,-7,-4,42*,-94,96*,43*,1
Cc1ccc(OCC(=O)c2cc(C)c(C)cc2C)c([N+](=O)[O-])n1,93,-1,-2,3,-14,/,/,/
CCOC(=O)C1=C(COC(=O)/C=C/c2ccco2)NC(=O)NC1C (stereo not given),101,5,/,48*,-21,2,44*,4
CCCn1c(=O)c2sccc2n2c(CCCC(=O)NCc3ccco3)nnc12,93,15,25,46*,1,0,34*,/
NC1=NC[C@H](Cc2ccccc2)N1CC1CCCCC1,95,-2,/,2,4,-8,/,/
CCCn1c(=O)c2ccccc2n2c(SCCNCCO)nnc12,110,-9,-4,-5,0,/,/,/
COc1ccc(N2CC(C(=O)Nc3nnc(SCC(=O)NC(C)(C)C)s3)CC2=O)cc1 (stereo not given),106,12,4,48*,-11,3,8,/
CCOc1ccc(N(CC(=O)N/N=C/c2ccc(OC(C)C)cc2)S(C)(=O)=O)cc1,112,9,2,52*,3,0,26,/
COC(=O)c1sccc1NC(=S)Nc1cc(C)cc(C)c1,92,-5,6,0,6,-11,/,/
O=C(NCCCc1ccncc1)C1CCC(=O)N(Cc2cccc(F)c2)C1 (stereo not given),94,4,11,-1,5,-3,/,/
Cc1ccc(SCc2cn3ccccc3n2)cc1,96,-8,2,2,4,7,/,/
Nc1ccc(N2N=C(N3CCCC3)CC2=O)cc1,/,/,/,/,-5,/,/,/
COC(=O)c1cc(NC(=O)Cc2cccs2)cc(C(=O)OC)c1,97,18,-1,64*,-22,-2,48*,/
CC(C)(C)C(=O)/C=C/c1ccc(Oc2ccccc2)cc1,100,/,2,/,2,-4,/,/
SMILES,CR mimetic SO,APOBEC3G inh,M18AAP inhibitor,A3A deaminase,CendR NRP1 mod,ALR inh,A3A conf,UDG A3A counter
C=CCC1(CC=C)CCCN1C(=O)c1cc(COc2cncc(Cl)c2)on1,101,-2,8,53*,5,-13,-10,4
C#CCn1c(-c2ccccc2)ccc(C#N)c1=O,89,-4,-10,-1,-8,-3,/,/
NS(=O)(=O)c1ccc(NNC(=O)c2ccccc2C(=O)O)cc1,79,6,16,2,0,36,/,/
CC(C)(C)OC(=O)C[C@H]1C/C=C\C[C@H](CC(=O)N[C@H](CO)Cc2ccccc2)C(=O)N[C@H](C(C)(C)C)COC1=O,105,-2,/,0,6,-1,/,/
COc1ccccc1OC(C)C(=O)N1CCN(Cc2ccc3c(c2)OCO3)CC1 (stereo not given),111,13,-10,57*,-5,-7,48*,-3
CCCC1=[N+](CC)CCn2c(C)ccc21,91,20,6,60*,7,-4,76*,0
COCCN1C(=O)C(=O)/C(=C(/O)c2cccc(OC)c2)C1c1ccc(C)o1 (stereo not given),113,-6,6,-4,-1,7,/,/
CCN(CC(=O)Nc1ccc(NC(C)=O)cc1)C(=O)/C=C/c1cn(-c2ccccc2)nc1-c1cccs1,88,4,/,45*,0,-11,16,/
O=c1oc(-c2ccccc2NS(=O)(=O)c2ccccc2)nc2ccccc12,107,-1,0,50*,9,2,-2,-3
Cc1c(Cl)cccc1NC(=O)CNC(=O)c1ccc2c(c1)OCCO2,96,9,/,51*,-13,-9,41*,2
CC1CCN(C(c2ccc(N(C)C)cc2)c2nnnn2Cc2ccccc2)CC1 (stereo not given),86,-5,1,-5,0,/,/,/
CCOc1ccc(S(=O)(=O)N2Cc3ccccc3CC2C(=O)NCCCn2ccnc2)cc1 (stereo not given),106,-4,1,-5,14,-6,/,/
CC1(OC(=O)C2CCCC2)C(=O)C=C2C=C3CCCCN3C=C2C1=O (stereo not given),104,19,/,44*,32*,-9,23*,2
Cc1cc(NC(CC(C)C)C(=O)O)nc(Cc2ccccc2)n1 (stereo not given),111,-11,0,-4,3,-11,/,/
Cc1ccccc1NC(=O)NNC(=O)CCc1ccccc1,98,0,0,41*,1,-14,-1,/
O=C1C2C(C(=O)N1/N=C/c1cc([N+](=O)[O-])c(O)cc1O)C1C=CC2C12CC2 (stereo not given),91,19,15,78*,10,0,74*,-2
COn1c(-c2ccccc2)nc2c1CCc1nonc1-2,95,0,-7,54*,0,-2,-7,-2
